Screens: PubChem BioAssay, Sanford-Burnham Center for Chemical Genomics
Hits are enriched below; roughly 1.5% of the tested compounds scored in any of these assays.
GC-A act: GC-A (human) enzyme activation; P16066; HEK293 GC-A cells, cGMP TR-FRET, EC30 ANP; 0% at EC30 ANP, 100% saturating ANP; activation, % at 10 µM; actives 0.14% (n = 370,000); AID 1671463; in the data active = activation above about 40%
GC-B act: GC-B (human) receptor activation | P20594 | HEK293-GC-B cells, CNP EC30, cGMP TR-FRET; 0% at EC30 CNP, 100% saturating CNP | activation, % at 10 µM | actives 0.11% (n = 370,000);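 active = activation at 10 µM reaching about 35% in either raw or pattern-adjusted values, limit read from the data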
Neddyl block: blocks human cullin neddylation; P61081+Q13564; TR-FRET cullin neddylation, biochemical; inhibition, % at 25 µM; actives 0.58% (n = 360,000); AID 651699; in the data active = inhibition above about 36%
Target sequence (P61081 whole entry, looked up): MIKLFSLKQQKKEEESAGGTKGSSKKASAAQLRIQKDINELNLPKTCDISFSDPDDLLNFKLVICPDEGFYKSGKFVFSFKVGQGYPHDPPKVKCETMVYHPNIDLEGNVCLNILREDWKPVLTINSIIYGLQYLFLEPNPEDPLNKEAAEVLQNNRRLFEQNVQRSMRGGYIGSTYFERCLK
Target sequence (Q13564 whole entry, looked up): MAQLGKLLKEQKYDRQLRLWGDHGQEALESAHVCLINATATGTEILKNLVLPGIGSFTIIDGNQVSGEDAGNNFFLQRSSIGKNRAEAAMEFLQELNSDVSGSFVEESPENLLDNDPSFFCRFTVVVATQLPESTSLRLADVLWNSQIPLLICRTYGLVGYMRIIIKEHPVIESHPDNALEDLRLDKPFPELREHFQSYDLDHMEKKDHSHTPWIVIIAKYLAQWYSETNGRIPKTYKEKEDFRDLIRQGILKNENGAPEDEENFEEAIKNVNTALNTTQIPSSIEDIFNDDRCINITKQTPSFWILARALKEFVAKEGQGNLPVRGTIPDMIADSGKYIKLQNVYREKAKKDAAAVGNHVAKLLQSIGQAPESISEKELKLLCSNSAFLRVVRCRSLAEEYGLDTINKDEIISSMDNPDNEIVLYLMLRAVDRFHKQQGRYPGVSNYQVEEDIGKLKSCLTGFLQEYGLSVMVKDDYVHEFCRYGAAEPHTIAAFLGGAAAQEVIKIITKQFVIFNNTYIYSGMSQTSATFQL
NadD block: blocks S. aureus nicotinate mononucleotide adenylyltransferase; inhibition, % at 20 µM; purified NadD enzyme, colorimetric absorbance read-out; actives 0.78% (n = 360,000); in the data active = inhibition above about 26%
Each line names hits and unclear results; the compound was inactive in the other large screens.

CCOc1ccc(NC(=O)CN(C)C(=O)c2cc(-c3ccc(OC)cc3)nc3ccccc23)cc1OCC	Neddyl block 55
CN(CCNC(=O)c1cc2c(=O)n(C)c3ccccc3c2n1C)Cc1ccccc1	none
c1ccc2nc(-c3nc4ccccc4o3)ccc2c1	Neddyl block 40
C(=N\Nc1nncc2ccccc12)/c1cccnc1	none (no result: Neddyl block, NadD block)
C=CCN1C(C(=O)OC)CN(Cc2cn(Cc3ccc(F)cc3)nn2)CCS1(=O)=O (configuration not stated)	none (no result: Neddyl block, NadD block)
O=C(N=Nc1c(O)n(Cc2ccccc2)c2ccccc12)c1cc2ccccc2cc1O	NadD block 40
C[C@H]1COc2cc(Br)ccc2S(=O)(=O)N1Cc1cn(Cc2ccco2)nn1	none (no result: Neddyl block, NadD block)
O=C(O)CCSc1ccccn1	none
Cn1c(=O)c(C#N)c(-c2ccc(F)cc2)c2cc(C(=O)c3cc(Cl)cc(Cl)c3O)cnc21	NadD block 24
COc1ccc2[nH]c(O)c(N=NC(=O)c3ccc(NS(=O)(=O)c4cccs4)cc3)c2c1	none
COc1ccc(OC)c(S(=O)(=O)N(CCc2ccc(OC)c(OC)c2)Cc2cccs2)c1	none (no result: Neddyl block, NadD block)
NC(N)=N/N=C/c1ccc2cccc(OCc3ccccc3)c2n1	Neddyl block 45
CCOC(=O)c1[nH]c(C)c(C(=O)NC2CCCCCC2)c1C	none
COC(=O)[C@]12C[C@H](CC(=O)NCC3CCCCC3)C(=O)N(Cc3cccc4ccccc34)C1=C[C@H](C1CCCC1)O[C@@H]2C	none (no result: Neddyl block, NadD block)
O=C(NCCN1CCOCC1)c1cnn2c(-c3ccccc3)cc(-c3ccccc3)nc12	none (not shown: Neddyl block)
O=C(CCn1cnc(-c2ccccc2)c1-c1ccccc1)N/N=C/c1ccccc1O	Neddyl block 54
CN1C(=O)/C(=C/c2ccc(C(=O)Nc3ccc(O)cc3C(=O)O)cc2)SC1=S	NadD block 40
CC1(C)Cc2c(sc3ncnc(NNC(=S)NCc4ccccc4)c23)CO1	none
Cc1cc(NS(=O)(=O)c2ccc(Nc3nc(-c4sc(N)nc4C)cs3)cc2)no1	NadD block 37 (no result: GC-A act, GC-B act)
CCOC(=O)c1ccc(NC(=O)Cn2ncc(Cl)c(Cl)c2=O)cc1	GC-A act 61
O=C(N=Nc1c(O)[nH]c2ccccc12)c1ccccc1NS(=O)(=O)c1cccs1	none
Oc1ccccc1CNc1cnc2ccccc2c1	Neddyl block 50
Cc1cc(C)cc(OCC(=O)Nc2ccc(F)cc2)c1	none
Cc1cc(C)c(S(=O)(=O)/N=C2/C=C(Sc3ncn[nH]3)C(=O)c3ccccc32)cc1C	NadD block 90
Cc1c(Nc2cc(Cl)c3nonc3c2[N+](=O)[O-])c(=O)n(-c2ccccc2)n1C	GC-B act 37
CC(C)CCSc1nc(N2CCOCC2)c2c(c1C#N)CC(C)(C)OC2	GC-B act 43
COc1cc(C(C)=O)ccc1Oc1ncnc2c1cnn2-c1ccc(F)cc1	GC-A act 47
O=C(C(=O)N1CCC(CNC(=O)c2cccs2)CC1)c1cc2ccccc2o1	none (no result: Neddyl block, NadD block)
CCN(CC)S(=O)(=O)c1cccc(C(=O)NCC2CCCO2)c1 (configuration not stated)	none
Cc1cccc(NC(=S)N=Nc2c(O)[nH]c3ccccc23)c1	none
Cn1c(=O)n(Cc2ccccc2)c(=O)c2c1nc1n2CCCN1Cc1ccccc1	none
CCCCCCc1cc2cc(C(=O)NCc3ccccc3)c(=N)oc2cc1O	NadD block 31 (not shown: Neddyl block)
N#Cc1cccc(-c2ccccc2C(=O)NC2CCCCN(Cc3ccc(Cl)cc3)C2=O)c1 (configuration not stated)	none (no result: Neddyl block, NadD block)
COc1cc(/C=C2/SC(=S)N(CC(=O)Nc3nc4ccccc4s3)C2=O)cc(OC)c1OC	NadD block 35
O=C(CCN1CCC2CCC(C2)C1)c1ccccc1 (configuration not stated)	GC-A act 53
COc1cccc(CO[C@H]2C=C[C@@H](c3ccccc3)O[C@@H]2CO)c1	none (no result: Neddyl block, NadD block)
CN(C)c1ccc(C(=O)N/N=C/c2cc(Br)cc(Br)c2O)cc1	NadD block 32
O=C(NNC(=O)c1cc(-c2ccccc2)nc2ccccc12)Nc1cccc(Cl)c1	none
N#CC1=C(N)Oc2cc(O)ccc2C1c1ccc(Br)s1 (configuration not stated)	GC-A act 75
CC(C)(C)C(=O)Cn1ncc(Br)c(Br)c1=O	GC-A act 62
COC(=O)c1sc(-c2ccc(C(C)(C)C)cc2)cc1NC(=O)CSCC(=O)O	Neddyl block 40
COC(=O)[C@H](CC(C)C)N(CCCc1cn(Cc2ccccc2)nn1)S(=O)(=O)c1ccccc1Br	none (no result: Neddyl block, NadD block)
Cc1c(N=C2N=C(NC(=O)c3ccc(F)cc3)c3ccccc32)c(=O)n(-c2ccccc2)n1C	GC-A act 58
Cc1cc(C)c2c(c1)NC(c1cc3c(cc1Br)OCO3)C1CC=CC21 (configuration not stated)	NadD block 37
CCOC(=O)c1[nH]c(C)c(C(=O)NC2CCCC2)c1C	GC-B act 56
CC1=NN(c2nc(-c3ccc(C)cc3)cs2)C(=O)C1N=Nc1cccc(O)c1 (configuration not stated)	NadD block 38
Cc1cc(O)c(C=O)c2c1C(=O)Oc1c(CO)c(O)c3c(c1O2)C(O)OC3=O (configuration not stated)	NadD block 34 (no result: GC-A act, GC-B act)
Nc1c(C(O)(C(F)(F)F)C(F)(F)F)cc(C(O)(C(F)(F)F)C(F)(F)F)c2ccccc12	Neddyl block 40 (no result: GC-A act, GC-B act)
Cc1cc(C)c(Nc2cc(S(=O)(=O)O)c(N)c3c2C(=O)c2ccccc2C3=O)c(C)c1	NadD block 30
Cc1cccc2c(N=Nc3ccc(S(=O)(=O)Nc4ccc(Cl)cc4)cc3[N+](=O)[O-])c(O)[nH]c12	NadD block 33
Fc1ccc(C2=Nn3c(nnc3C3CCCCC3)SC2)cc1	none (no result: Neddyl block, NadD block)
CC(=O)N1c2cc(S(=O)(=O)Nc3c(C)n(C)n(-c4ccccc4)c3=O)c(Br)cc2CC1C (configuration not stated)	none (no result: Neddyl block, NadD block)
O=C(NCCc1c[nH]c2ccccc12)OCc1cn(Cc2cccc(C(F)(F)F)c2)nn1	none (no result: Neddyl block, NadD block)
N#Cc1c2c(c(Nc3ccc(F)cc3)n3c1nc1ccccc13)CCCC2	GC-A act 44 (not shown: Neddyl block)
Oc1cc(O)cc(/C=C/c2ccc(O)c(O)c2)c1	Neddyl block 60
CCOC(=O)[C@@H]1CSCCS(=O)(=O)N1C(=O)[C@H](CC(C)C)NC(=O)OC(C)(C)C	none (no result: Neddyl block, NadD block)
Cc1ccc2oc(=O)c3cc(C(=O)NCCN4CCN(C)CC4)sc3c2c1	none
CCOC(=O)c1c(-c2ccc(C)o2)csc1NC(=S)NC(=O)c1cccs1	GC-B act 37
O=C(O)CCc1ccc(-c2ccccc2)n1CC1CCCO1 (configuration not stated)	Neddyl block 52
O=C(CN1C(=O)/C(=C/c2ccccc2)SC1=S)NNC(=O)c1ccccc1O	NadD block 37
